Reference: PubChem BioAssay (NCI)
This is part of a sample that, as a whole, favours compounds with a hit. Of some 83,000 tested, about 20% had one in any assay.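 Plates (96-well) were seeded with cells, treated with compound at one concentration, and incubated for 48 hours before percent growth was determined.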 Unmarked numbers belong to inactive results. Activity calls are given as the source filed them. Rule for the calls: active = growth percent below 10; inactive = the rest.

What was measured:
Test in all cases: NCI-60 one-dose screen, 48 h (100 = growth as untreated, 0 = no growth, -100 = all killed)
Details in all cases: 10 µM unless noted
SK-MEL-2 melanoma = system: SK-MEL-2 melanoma
EKVX NSCLC = system: EKVX NSCLC
UO-31 renal = system: UO-31 renal
TK-10 renal = system: TK-10 renal
ACHN renal = system: ACHN renal
CAKI-1 renal = system: CAKI-1 renal
A498 renal = system: A498 renal
CCRF-CEM leukemia = system: CCRF-CEM leukemia
MOLT-4 leukemia = system: MOLT-4 leukemia
SN12C renal = system: SN12C renal

Compound | growth (SK-MEL-2 melanoma) | growth (EKVX NSCLC) | growth (UO-31 renal) | growth (TK-10 renal) | growth (ACHN renal) | growth (CAKI-1 renal) | growth (A498 renal) | growth (CCRF-CEM leukemia) | growth (MOLT-4 leukemia) | growth (SN12C renal)
O=C(Nc1cccc2c1C(=O)c1cccc(Nc3cccc4c3C(=O)c3cccc(NC(=O)c5ccccc5)c3C4=O)c1C2=O)c1ccccc1 | 109% | 125% | 86.3% | 108% | 104% | 99.1% | 121% | 89.5% | 104% | 
C=C1CC[C@@H]2[C@](C)(COC(C)=O)[C@H](OC(C)=O)CC[C@@]2(C)[C@@H]1CC(NCc1ccc(F)cc1)C1=CCOC1=O (some centres undefined) | 73.2% | 50% |  | 66.6% | 50.9% |  | 51.7% | 9.18% (active) | -0.37% (active) | 46.2%
CCc1ccc(C(c2ccc(CC)cc2)C(Cl)(Cl)CCl)cc1 | 94.2% | 95.8% | 84.1% | 109% | 97.6% | 96.6% | 81.7% | 114% | 84.4% | 
Cc1ccc2c(NCCCN(C)C)c3c(C)nn(C)c3nc2c1 | 44% |  | 26.5% | 28.4% | 27.2% | 14.5% | 28.3% | 31.7% | 10.7% | 42.9%
O=C1OC2C(I)C3CC2C1C3c1ccccc1 (centres undefined) | 128% | 129% | 95.8% | 145% | 102% |  | 114% | 110% | 102% | 
OCC1C2C=CC(C2)C1CO (centres undefined) | 114% | 102% |  | 112% | 105% |  | 92.5% | 126% | 97.9% | 
CCCCCCCCCCCCCCCC[N+]1(CC)CCCC1 | -59.2% (active) |  | 38.3% | -59.1% (active) | 9.99% (active) | -41.8% (active) | -9.64% (active) | -67% (active) | -67.3% (active) | -16.7% (active)
O=S(=O)(NCCCNc1cc(-c2cn(-c3ccccc3)nc2-c2ccccc2)ccn1)c1ccc(C(F)(F)F)cc1 | 79% | 46.4% |  | 72.3% |  | 52.4% | 70.6% | 50.2% | 29.4% | 63%
O=[N+]([O-])c1c(F)cccc1Nc1cccc(F)c1 | 103% | 103% | 78.3% | 113% | 101% | 101% | 80.8% |  | 93.8% | 
COc1c(Cl)cc(Cl)cc1Cl | 117% |  | 88.4% | 109% | 112% | 126% | 96.5% | 110% | 91.4% | 100%
CCN(CC)CCCNc1cccc2c(SCc3ccccc3)ccnc12 | 114% | 63.5% | -9.99% (active) |  | 102% | 58.8% | 75.7% | -26.1% (active) | -24.2% (active) | 
CN(C)c1ccc(/C=C(\C#N)c2nc3ccccc3s2)cc1 | 106% | 89.5% |  |  | 101% | 89.2% | 112% | 81.8% | 96.4% | 104%
O=C(NC(Cc1ccccc1)C(=O)CCl)OCc1ccccc1 (centres undefined) | 8.62% (active) |  | 59.6% | 84.8% | 72% | 48.2% | 98.7% | -4.62% (active) | 12.2% | 56.7%
COc1ccc(C2CC(=O)Nc3c2c(C)nn3-c2nc3ccccc3[nH]2)cc1 (centres undefined) | 100% |  | 34.3% | 116% | 99.1% | 101% | 41.6% | 10.1% | -44.6% (active) | 103%
CC1(C)OCC2OC3(C(=O)O)OC(C)(C)OC3C2O1 (centres undefined) | 105% |  | 94.2% | 102% | 103% | 103% | 93.6% | 108% | 97.9% | 106%
CCN(CC)c1ccc(CNc2cc(C)nc3ccc(OC)cc23)cc1 | 79.2% | 25.7% | 3.78% (active) | 71.1% | 78.1% | 21.6% | 17% | 23.3% | 4.46% (active) | 

Compound | growth (SK-MEL-2 melanoma) | growth (EKVX NSCLC) | growth (UO-31 renal) | growth (TK-10 renal) | growth (ACHN renal) | growth (CAKI-1 renal) | growth (A498 renal) | growth (CCRF-CEM leukemia) | growth (MOLT-4 leukemia) | growth (SN12C renal)
C#Cc1nc2ccccc2c(=O)[nH]1 | -21.9% (active) |  | -72% (active) | -42.3% (active) | -69.2% (active) | -86.4% (active) | -61.5% (active) | -17% (active) | -21.4% (active) | -41.3% (active)
CN1/C(=C\C=C\C2=[N+](C)c3ccccc3C2(C)C)C(C)(C)c2ccccc21 | -56.6% (active) | 13.3% | 8.16% (active) | 5.75% (active) | 1.47% (active) |  | 1.83% (active) | 7.62% (active) | -12.6% (active) | 
CCCN(CCC)CN(CCC)CCC | 108% | 98.8% | 84.8% | 106% | 102% | 96.3% | 91.8% |  | 97.1% | 
COc1cccc(/C=C\C(=O)c2ccccc2)c1 | 105% |  | 60.2% | 102% | 75% | 66.6% | 93.8% | 25.2% | 28.8% | 70.1%
COc1nc2c(cc1S(=O)(=O)c1ccccc1)CCc1c-2cnn1Cc1ccccc1 | 74.3% | 36.1% | 39.4% |  | 71.7% |  | 17.6% | 68.7% | 44.9% | 
Cc1noc(C)c1-c1cc(O)cc(C(O)c2ccccc2)c1 (centres undefined) | 60.4% |  | 16.9% | 12.6% | 60.6% | 23.8% | -3.34% (active) | 46.7% | 58.8% | 74.5%
COc1nc2c(cc1S(=O)(=O)c1ccccc1)CCc1c-2cnn1-c1ccc(Cl)cc1 | 97.2% | 90.4% | 99.3% | 110% | 102% | 90.8% | 82.4% | 84.2% | 86.3% | 
COc1c(C2CC(=O)Nc3c2cnn3Cc2ccco2)cc2c(c1OC)OCO2 (centres undefined) | 46.3% |  | 59.4% | 73.9% | 40.2% | 36.9% | -2.53% (active) | 10.1% | 1.51% (active) | 32.5%
CCN(CC)Cc1cc(Nc2c3ccc(Cl)cc3nc3c(C)cccc23)ccc1O | -73.2% (active) | -40.4% (active) | -96.8% (active) | -60.5% (active) | -86.4% (active) |  | -48% (active) | 4.19% (active) | -3.97% (active) | 
O=C(/C=C/c1ccc(Cl)cc1)/C=C/c1cc2ccccc2[nH]c1=O | 98.2% |  | 63.9% | 119% | 74% | 108% | 94.7% | 2.35% (active) | 15.7% | 62.8%
COc1ccc(-c2c(C)noc2-c2ccc(O)cc2O)cc1 | 101% |  | 87.3% | 99.8% | 90.3% | 95.8% | 88% | 71.7% | 59.1% | 85.7%
CCOC(=O)c1c2c(n3ccc(NC(=O)CCN4CCCCC4)cc13)C(=O)c1ncccc1C2=O | 52.1% |  | 10.3% | 54% | -52.5% (active) | 16.9% | 58.5% | -22.9% (active) | -25.9% (active) | 30.2%
CCCCCCCCCCCCCCCCCCNC(=O)[C@H]1CSC(c2ccc(OC)c(F)c2)N1 (some centres undefined) | -54.1% (active) |  | 66.6% | 59.5% | 87.8% | 52.9% | 64.9% | -14.4% (active) | 10% (active) | -80.7% (active)
C#Cc1nc(Nc2cc(C)[nH]n2)c2ccccc2n1 | -53.2% (active) |  | -36.1% (active) | -21.3% (active) | -42.4% (active) | -70% (active) | -93.6% (active) | 2.05% (active) | -19.8% (active) | -31.6% (active)
COc1cc(-c2cnc3nonc3n2)c(OC)c2c1OCO2 | 98.1% |  | 85.5% | 107% | 91.6% | 99.1% | 88.3% | 85.3% | 83.9% | 100%
O=C1c2cccnc2C(=O)c2c1c(C(=O)OCCN1CCOCC1)c1ccccn21 | 7.23% (active) |  | -26.7% (active) | -6.05% (active) | 7.94% (active) |  | -30.4% (active) | 8.9% (active) | -16.2% (active) | -30.4% (active)
